Laboratory results from PubChem BioAssay AID1224921 (Broad Institute, 2016).
In all, about 1,400 compounds went through this assay and about 350 (25%) were called active. Inconclusive results (about 2%) are left out. The rule behind the calls is not given here. Not all results are given here. Entries with a potency or affinity are not part of this list.

assay: C. difficile growth inhibition, confirmation, 4-point retest (AID 1224921); details: Clostridioides difficile clinical isolate growth, OD600, 24 h, active compounds read low; at 30 µM unless noted;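 note: plate controls were DMSO wells for no effect and levofloxacin 16 µg/mL wells for full effect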

Max activity, inactive:
O=C(Nc1ccc2c(c1)OCO2)N[C@H]1CC[C@H](CCNC(=O)C2CC2)O[C@@H]1CO -10.4% [at 1.95 µM]
CCNC(=O)C[C@@H]1CC[C@H](NC(=O)C2CC2)[C@@H](CO)O1 -9.17%
O=C(NCC[C@@H]1CC[C@H](NC(=O)C2CCCCC2)[C@@H](CO)O1)Nc1ccc(Cl)cc1 16.1% [at 8 µM]
O=C(NCC[C@H]1CC[C@@H](NC(=O)C2CCCCC2)[C@@H](CO)O1)Nc1ccc(Cl)cc1 15.3% [at 8 µM]
C[C@@H]1CN([C@@H](C)CO)S(=O)(=O)c2ccc(C#CC3CC3)cc2O[C@H]1CN(C)Cc1ccncc1 53.6%
C[C@@H]1CN([C@@H](C)CO)S(=O)(=O)c2ccc(C3=CCCC3)cc2O[C@H]1CN(C)Cc1ccncc1 8.26%
CCCN1[C@@H]2c3ccc(/C=C/c4ccccc4)c(=O)n3C[C@H]1[C@H](CO)[C@H]2C(=O)NCC1CC1 3.29%
O=C(Nc1ccc2c(c1)[C@@H]1C[C@H](CC(=O)N3CCc4ccccc4C3)O[C@H](CO)[C@@H]1O2)NC1CCCC1 -11.8%
CC(C)[C@H](C)NC(=O)N(C)C[C@@H]1OCc2ccccc2-c2ccccc2C(=O)N([C@H](C)CO)C[C@H]1C -14.1% [at 8 µM]
CCC(=O)Nc1ccc2c(c1)C(=O)N(C)C[C@H](OC)[C@@H](C)CN(C(=O)CN1CCOCC1)[C@H](C)CO2 -15.4% [at 1.95 µM]
CCCNC(=O)Nc1ccc2c(c1)C(=O)N(C)C[C@@H](OC)[C@H](C)CN(CCC(F)(F)F)[C@@H](C)CO2 17.1%
CO[C@@H]1CN(C)C(=O)c2cc(NC(=O)c3cccc(F)c3)ccc2OC[C@H](C)N(C(C)=O)C[C@H]1C -16.4% [at 0.5 µM]
CCCN1C[C@H](C)[C@@H](OC)CN(C)C(=O)c2cc(NC(=O)Nc3ccccc3F)ccc2OC[C@H]1C -17.1% [at 8 µM]
Cc1noc(C)c1NC(=O)N[C@H]1CC[C@@H](CC(=O)Nc2ccc(-c3ccccc3)cc2)O[C@@H]1CO 28.3% [at 35 µM]
O=C(O)C[C@H]1C[C@@H]2c3cc(NC(=O)c4ccc5c(c4)OCO5)ccc3O[C@@H]2[C@H](CO)O1 -10.2% [at 0.5 µM]
CCNC(=O)C[C@H]1CC[C@H](NC(=O)C2CC2)[C@@H](CO)O1 -15.8% [at 8 µM]
CCNC(=O)C[C@H]1CC[C@@H](NC(=O)C2CC2)[C@H](CO)O1 -5.49% [at 1.95 µM]
CO[C@@H]1CN(C)C(=O)c2ccc(NC(=O)Nc3cccc(Cl)c3)cc2OC[C@@H](C)N(C(=O)Nc2c(C)noc2C)C[C@H]1C -7.11% [at 0.5 µM]
C[C@@H]1CN([C@@H](C)CO)S(=O)(=O)c2ccc(C3=CCCCC3)cc2O[C@@H]1CN(C)Cc1ccncc1 54.5%
CCS(=O)(=O)Nc1ccc2c(c1)C(=O)N(C)C[C@H](OC)[C@@H](C)CN(C(C)=O)[C@@H](C)CO2 -9.47% [at 1.95 µM]
CO[C@@H]1CN(C)C(=O)c2cc(NC(C)=O)ccc2OC[C@H](C)N(Cc2nccs2)C[C@H]1C 10.1%
CO[C@H]1CN(C)C(=O)c2cc(NC(C)=O)ccc2OC[C@H](C)N(CC2CCCCC2)C[C@H]1C 16.4%
C[C@@H]1CN([C@H](C)CO)S(=O)(=O)c2ccc(C#CC3(O)CCCC3)cc2O[C@@H]1CN(C)C(=O)Nc1ccc(F)cc1 21.5%
O=C(C[C@@H]1C=C[C@@H](NC(=O)Cc2cccnc2)[C@H](CO)O1)Nc1ccccc1 -12.6%
COc1ccccc1S(=O)(=O)N[C@@H]1C=C[C@H](CC(=O)N2CCCCC2)O[C@H]1CO -12.3% [at 8 µM]
O=C(C[C@@H]1C[C@H]2c3cc(NC(=O)Nc4ccccc4)ccc3O[C@H]2[C@@H](CO)O1)NC1CCCC1 -18%
Cc1ccc(-c2ccc3c(c2)O[C@H](CN(C)Cc2cccnc2)[C@H](C)CN([C@@H](C)CO)S3(=O)=O)cc1 32.9%
CC(=O)N(C)C[C@@H]1Oc2ncc(C#Cc3ccc(F)cc3)cc2C(=O)N([C@H](C)CO)C[C@H]1C 21.7%
CO[C@H]1CN(C)C(=O)c2ccc(NC(=O)Nc3cccc(Cl)c3)cc2OC[C@H](C)NC[C@@H]1C -12.1% [at 8 µM]
CO[C@H]1CN(C)C(=O)c2ccc(NC(=O)Nc3cccc(Cl)c3)cc2OC[C@@H](C)NC[C@@H]1C 37.7%
C[C@@H]1CN([C@H](C)CO)C(=O)c2cc(NC(=O)CCCN(C)C)ccc2O[C@@H](C)CCCCO[C@@H]1CN(C)Cc1ccc(C(F)(F)F)cc1 6.03% [at 35 µM]
C[C@@H]1CN([C@H](C)CO)C(=O)c2cc(NC(=O)Nc3cccc4ccccc34)ccc2O[C@@H](C)CCCCO[C@H]1CN(C)C(=O)c1ccccc1 24.4%
CO[C@@H]1CN(C)C(=O)c2ccc(NC(C)=O)cc2OC[C@@H](C)N(C(=O)CN(C)C)C[C@H]1C -8.17%
CCCC(=O)Nc1ccc2c(c1)C(=O)N(C)C[C@@H](OC)[C@@H](C)CN(Cc1ccc(F)cc1)[C@H](C)CO2 20.9%
COc1ccc(-c2cnc3c(c2)C(=O)N([C@H](C)CO)C[C@H](C)[C@@H](CN(C)Cc2ccc(C(=O)O)cc2)O3)cc1 -17.6% [at 2.1 µM]
CO[C@H]1CN(C)C(=O)c2cc(NC(=O)c3nc4ccccc4s3)ccc2OC[C@H](C)N(Cc2ccncc2)C[C@@H]1C 20%
CCC(=O)N1C[C@@H](C)[C@@H](OC)CN(C)C(=O)c2ccc(NC(=O)Nc3ccccc3)cc2OC[C@H]1C -13.3% [at 1.95 µM]
COCC(=O)N(C)C[C@H]1Oc2cc(C#Cc3ccccc3)ccc2S(=O)(=O)N([C@H](C)CO)C[C@H]1C 35.4%
